Test results taken from the supplement of paper PMC7411054.

Experiments:
Conditions in all cases: treatment time: 24 h
[1] = test system: A549-CANX-COX4; assay: phenotypically active (imaging signature differs from DMSO and reproducible) at any of 0.3-9 uM (binary (1 = active, 0 = inactive)); higher = active
Method in brief: (§1)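 Fifteen reporter lines derived from A549, HepG2 and WPMY1 cells by gene editing, carrying BFP for segmentation plus GFP and RFP/FusionRed markers, were exposed to 0.3, 1, 3 or 9 µM for 24 h in four wells each and imaged live. Live-cell features from each well were normalised to solvent control wells. A well set counted as deviating when ≥3 of 4 wells lay beyond the 95th percentile of control Euclidean distances, and as reproducible when the median replicate Pearson correlation exceeded the 95th percentile of non-replicates. Phenotypic activity was assigned only when both criteria were met.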

[2] = test system: A549-TP53BP1-CLTA; assay: as above
Method in brief: as §1

[3] = test system: HepG2-ACTB-RAB5A; assay: as above
Method in brief: as §1

[4] = test system: HepG2-CANX-COX4; assay: as above
Method in brief: as §1

[5] = test system: HepG2-GM130-SQSTM1; assay: as above
Method in brief: as §1

[6] = test system: HepG2-TP53BP1-CLTA; assay: as above
Method in brief: as §1

[7] = test system: HepG2-TUBA1B-RELA; assay: as above
Method in brief: as §1

[8] = test system: WPMY1-ACTB-RAB5A; assay: as above
Method in brief: as §1

[9] = test system: WPMY1-CANX-COX4; assay: as above
Method in brief: as §1

[10] = test system: WPMY1-GM130-SQSTM1; assay: as above
Method in brief: as §1

[11] = test system: WPMY1-TP53BP1-CLTA; assay: as above
Method in brief: as §1

[12] = test system: WPMY1-TUBA1B-RELA; assay: as above
Method in brief: as §1

[13] = test system: A549-ACTB-RAB5A; assay: as above
Method in brief: as §1

[14] = test system: A549-GM130-SQSTM1; assay: as above
Method in brief: as §1

[15] = test system: A549-TUBA1B-RELA; assay: as above
Method in brief: as §1

[16] = test system: WPMY1-GM130-SQSTM1; assay: lowest phenotypically active concentration; higher = less potent
Method in brief: as §1

[17] = test system: HepG2-CANX-COX4; assay: as above
Method in brief: as §1

[18] = test system: WPMY1-ACTB-RAB5A; assay: as above
Method in brief: as §1

| Structure (SMILES) | phenotypically active [1] | phenotypically active [2] | phenotypically active [3] | phenotypically active [4] | phenotypically active [5] | phenotypically active [6] | phenotypically active [7] | phenotypically active [8] | phenotypically active [9] | phenotypically active [10] | phenotypically active [11] | phenotypically active [12] | phenotypically active [13] | phenotypically active [14] | phenotypically active [15] | lowest phenotypically active concentration [16] [µM] | lowest phenotypically active concentration [17] [µM] | lowest phenotypically active concentration [18] [µM] |
| --- | --- | --- | --- | --- | --- | --- | --- | --- | --- | --- | --- | --- | --- | --- | --- | --- | --- | --- |
| CC(CCc1ccccc1)NCC(O)c1ccc(O)c(C(N)=O)c1 (configuration not stated) [labetalol] | 0 (inactive) | 0 (inactive) | 0 (inactive) | 0 (inactive) | 0 (inactive) | 0 (inactive) | 0 (inactive) | 0 (inactive) | 0 (inactive) | 0 (inactive) | 0 (inactive) | 0 (inactive) | – | – | – | – | – | – |
| CC(C)NCC(O)COc1cccc2ccccc12 (configuration not stated) [propranolol] | 0 (inactive) | 0 (inactive) | 0 (inactive) | 0 (inactive) | 0 (inactive) | 0 (inactive) | 0 (inactive) | 0 (inactive) | 0 (inactive) | 0 (inactive) | 0 (inactive) | 0 (inactive) | – | – | – | – | – | – |
| O=S(c1ccccc1)c1ccc2nnnn2n1 (configuration not stated) | 0 (inactive) | – | 0 (inactive) | 0 (inactive) | 0 (inactive) | – | 0 (inactive) | 0 (inactive) | 1 (active) | 0 (inactive) | – | 1 (active) | 1 (active) | 0 (inactive) | 0 (inactive) | – | – | – |
| Cc1ccc(C(=O)c2ccc(CC(=O)O)n2C)cc1 [tolmetin] | 0 (inactive) | 0 (inactive) | 0 (inactive) | 0 (inactive) | 0 (inactive) | 0 (inactive) | 0 (inactive) | 0 (inactive) | 0 (inactive) | 0 (inactive) | 0 (inactive) | 0 (inactive) | – | – | – | – | – | – |
| NC(=O)c1sc2c([N+](=O)[O-])cc(C(F)(F)F)cc2[n+]1[O-] [Cyclapolin 9] | 0 (inactive) | 0 (inactive) | 0 (inactive) | 0 (inactive) | 0 (inactive) | 0 (inactive) | 0 (inactive) | 0 (inactive) | 0 (inactive) | 1 (active) | 0 (inactive) | 1 (active) | 0 (inactive) | 0 (inactive) | 0 (inactive) | 9 | – | – |
| Clc1ccc2nsnc2c1NC1=NCCN1 [tizanidine] | 0 (inactive) | 0 (inactive) | 0 (inactive) | 0 (inactive) | 0 (inactive) | 0 (inactive) | 0 (inactive) | 0 (inactive) | 0 (inactive) | 0 (inactive) | 0 (inactive) | 0 (inactive) | – | – | – | – | – | – |
| CCC1(c2ccccc2)NC(=O)N(C)C1=O (configuration not stated) [Mephenytoin] | 0 (inactive) | 0 (inactive) | 0 (inactive) | 0 (inactive) | 0 (inactive) | 0 (inactive) | 0 (inactive) | 0 (inactive) | 0 (inactive) | 0 (inactive) | 0 (inactive) | 0 (inactive) | – | – | – | – | – | – |
| C=C[C@H]1C[N@@]2CC[C@H]1C[C@@H]2[C@@H](O)c1ccnc2ccc(OC)cc12 [quinidine] | 0 (inactive) | – | 0 (inactive) | 0 (inactive) | 0 (inactive) | – | 0 (inactive) | 0 (inactive) | 0 (inactive) | 0 (inactive) | – | 0 (inactive) | 0 (inactive) | 0 (inactive) | 0 (inactive) | – | – | – |
| CN(CCOc1ccc(NS(C)(=O)=O)cc1)CCc1ccc(NS(C)(=O)=O)cc1 [dofetilide] | 0 (inactive) | – | 0 (inactive) | 0 (inactive) | 0 (inactive) | – | 0 (inactive) | 0 (inactive) | 0 (inactive) | 0 (inactive) | – | 0 (inactive) | 0 (inactive) | 0 (inactive) | 0 (inactive) | – | – | – |
| COC(=O)C1=C(C)NC(C)=C(C(=O)OC)C1c1ccccc1[N+](=O)[O-] [nifedipine] | 0 (inactive) | 0 (inactive) | 0 (inactive) | 0 (inactive) | 0 (inactive) | 0 (inactive) | 0 (inactive) | 0 (inactive) | 0 (inactive) | 1 (active) | 0 (inactive) | 0 (inactive) | 0 (inactive) | 0 (inactive) | 0 (inactive) | 9 | – | – |
| N#Cc1c(O)c2c(-c3ccc(-c4ccccc4O)cc3)csc2[nH]c1=O | 0 (inactive) | 0 (inactive) | 0 (inactive) | 0 (inactive) | 0 (inactive) | 0 (inactive) | 0 (inactive) | 0 (inactive) | 0 (inactive) | 0 (inactive) | 0 (inactive) | 0 (inactive) | – | – | – | – | – | – |
| CN1C(=O)CC(c2ccccc2)C1=O (configuration not stated) [phensuximide] | 0 (inactive) | 0 (inactive) | 0 (inactive) | 0 (inactive) | 0 (inactive) | 0 (inactive) | 0 (inactive) | 0 (inactive) | 0 (inactive) | 0 (inactive) | 0 (inactive) | 0 (inactive) | – | – | – | – | – | – |
| C#C[C@]1(OC(C)=O)CC[C@H]2[C@@H]3CCC4=C[C@@H](OC(C)=O)CC[C@@H]4[C@H]3CC[C@@]21C [ethynodiol diacetate] | 0 (inactive) | 0 (inactive) | 0 (inactive) | 0 (inactive) | 0 (inactive) | 0 (inactive) | 0 (inactive) | 0 (inactive) | 0 (inactive) | 0 (inactive) | 0 (inactive) | 0 (inactive) | – | – | – | – | – | – |
| CC(C)C(=O)Nc1ncc(-c2cc(C(F)F)nn2-c2c(Cl)cccc2Cl)s1 | 0 (inactive) | – | 1 (active) | 1 (active) | 0 (inactive) | – | 0 (inactive) | 1 (active) | 1 (active) | 1 (active) | – | 1 (active) | 1 (active) | 0 (inactive) | 0 (inactive) | 9 | 9 | 9 |
| CC(C)[C@H](N)C(=O)OCC(CO)OCn1cnc2c(=O)[nH]c(N)nc21 (some centres not stated) [valganciclovir] | 0 (inactive) | 0 (inactive) | 0 (inactive) | 0 (inactive) | 0 (inactive) | 0 (inactive) | 0 (inactive) | 0 (inactive) | 0 (inactive) | 1 (active) | 0 (inactive) | 0 (inactive) | 0 (inactive) | 0 (inactive) | 0 (inactive) | 1 | – | – |
| O=c1cc(-c2ccc(O)cc2)oc2c(C3O[C@H](CO)[C@@H](O)[C@H](O)[C@H]3O)c(O)cc(O)c12 (some centres not stated) [Vitexin] | 0 (inactive) | 0 (inactive) | 0 (inactive) | 0 (inactive) | 0 (inactive) | 0 (inactive) | 0 (inactive) | 0 (inactive) | 0 (inactive) | 0 (inactive) | 0 (inactive) | 0 (inactive) | – | – | – | – | – | – |
